High-throughput results (PubChem BioAssay)
HIV RNase H inh = HIV-1 RT RNase H inhibitors, primary screen, biochemical, fluorescence; Gag-Pol polyprotein (Human immunodeficiency virus type 1 group M subtype B (isolate …; RT-RNase H RNA/DNA duplex cleavage; inhibition, % at 10 µM; hit rate 1.9% among 65,000; in the data active = inhibition above about 50%
* marks the source's active call; other numbers are inactive results. Shown is part of a subset that was picked to be rich in hits.

How did CCOC(=O)c1c(-c2ccco2)csc1N do in these assays?
HIV RNase H inh: 56*

Results for O=C1CC(Sc2nnc(-c3ccccc3O)o2)C(=O)N1c1ccccc1 (stereo not given) ?
HIV RNase H inh: 55*

Results for CN(C)C=Nc1ncc2c([nH]c3ccccc32)c1C#N ?
HIV RNase H inh: 1

What do the screens show for `COc1ccc(-n2cnnc2SCC(=O)N(C)C2CCS(=O)(=O)C2)cc1` (stereo not given)?
HIV RNase H inh: -7

How did CC1(C)SCC2C(=O)N3C(CSC3(C)C)C(=O)N21 (stereo not given) do in these assays?
HIV RNase H inh: -1

What do the screens show for `O=C(O)c1ccc(CS(=O)(=O)c2cccc(C(F)(F)F)c2)o1`?
HIV RNase H inh: 0

What do the screens show for `COC(=O)c1ccc(Nc2ncnc3c2cnn3-c2cccc(C)c2)cc1`?
HIV RNase H inh: 60*

How did CCOC(=O)c1cc(OC(=O)c2cccs2)n(-c2ccccc2)n1 do in these assays?
HIV RNase H inh: 50*

Results for Brc1cnn(-c2nc(N3CCOCC3)nc(N3CCOCC3)n2)c1 ?
HIV RNase H inh: -27

What do the screens show for `CN(C(=O)c1cccnc1)c1nnc(-c2cccnc2)s1`?
HIV RNase H inh: 66*

How did CCOC(=O)c1ccccc1NC(=O)Cn1cnc2c(cnn2-c2ccccc2)c1=O do in these assays?
HIV RNase H inh: -14

How did Nc1ccc(-c2nc3ccc(N)cc3o2)cc1 do in these assays?
HIV RNase H inh: -12

How did Cc1ccc(Cn2c(=S)[nH]c3ccc(N4CCOCC4)cc3c2=O)o1 do in these assays?
HIV RNase H inh: 64*

Results for CCSc1nnc(Cc2cc(=O)[nH]c(=O)[nH]2)n1-c1cc(C)ccc1C ?
HIV RNase H inh: -14

What do the screens show for `COc1oc(-c2ccccc2)nc1C(F)(F)F`?
HIV RNase H inh: -5

Results for Cc1cccc(-c2nnc(SCc3cc(=O)[nH]c4ccccc34)n2C)c1 ?
HIV RNase H inh: 9

What do the screens show for `Cc1cc(C)c(NC(=O)C2CSCCS2)c(C)c1` (stereo not given)?
HIV RNase H inh: -2

Results for CCOc1ccc(S(=O)(=O)NCCC(=O)OC(C)C(=O)N2CCc3ccccc32)cc1 (stereo not given) ?
HIV RNase H inh: 2

What do the screens show for `COc1ccccc1CN1CCN(C(CC(C)C)c2nnnn2Cc2cccs2)CC1` (stereo not given)?
HIV RNase H inh: -14

What do the screens show for `COCCOC(=O)C1=C(C)NC(SCC(=O)NC(C)(C)C)=C(C#N)C1c1ccco1` (stereo not given)?
HIV RNase H inh: 3

How did CC(=O)c1c(C)oc2ccc(NS(=O)(=O)c3ccc(O)c(C(=O)O)c3)cc12 do in these assays?
HIV RNase H inh: 19

What do the screens show for `Cc1nc2sc3c(c2c(=O)o1)CCCC3`?
HIV RNase H inh: -50

What do the screens show for `COc1ccc2[nH]cc(C(=O)CN3CCC(C)CC3)c2c1`?
HIV RNase H inh: -3

What do the screens show for `Cc1ccc2[nH]c3nc(SCCN4CCOCC4)nnc3c2c1`?
HIV RNase H inh: -19

How did N#Cc1c(C(F)(F)F)cc(-c2ccccc2)nc1SCc1nc(N)nc(N2CCOCC2)n1 do in these assays?
HIV RNase H inh: -2

How did CN(CC(=O)Nc1sccc1C#N)C1CCCCC1 do in these assays?
HIV RNase H inh: 58*

How did O=C(CCCCn1c(=O)c2ccccc2n(Cc2ccc(F)cc2Cl)c1=O)NCc1ccco1 do in these assays?
HIV RNase H inh: 7

Results for COC(=O)c1ccc(NC(=O)C2CCCN2S(=O)(=O)c2ccc(F)cc2)cc1 (stereo not given) ?
HIV RNase H inh: -31

What do the screens show for `O=C1CC(c2nc3ccccc3[nH]2)CN1c1cccc(C(F)(F)F)c1` (stereo not given)?
HIV RNase H inh: -5

How did N#CC1=C(N)SC(N)=C(C#N)C1c1c(Cl)cccc1Cl do in these assays?
HIV RNase H inh: -12

What do the screens show for `COc1cc(NS(=O)(=O)c2ccc(NC(=O)COc3ccccc3C)cc2)nc(OC)n1`?
HIV RNase H inh: 17

Results for O=C(CCN1CCc2ccccc2C1)Nc1ccccc1 ?
HIV RNase H inh: -3

What do the screens show for `Cc1ccc(NC(=O)Cn2c(=O)n(CCCCC(=O)NCc3ccco3)c(=O)c3ccccc32)cc1`?
HIV RNase H inh: -13

Results for COc1ccccc1N1C(=O)CC(Sc2nccc(C)n2)C1=O (stereo not given) ?
HIV RNase H inh: 60*

Results for CC1CCN(c2c(NCc3ccc(C(=O)NCC4COc5ccccc5O4)cc3)c(=O)c2=O)CC1 (stereo not given) ?
HIV RNase H inh: 2

What do the screens show for `CSc1ncc(Cl)c(C(=O)C(C#N)c2nc3c(C)cc(C)cc3c(=O)[nH]2)n1` (stereo not given)?
HIV RNase H inh: -18

Results for COc1ccc(C2C(C#N)=C(N)SC(N)=C2C#N)cc1OC ?
HIV RNase H inh: 30

How did O=C1NCC(O)=C1C=NC12CC3CC(CC(C3)C1)C2 do in these assays?
HIV RNase H inh: -19

How did Cc1cc(C)c2cc(C#N)c(SCC(=O)NCC3CCCO3)nc2c1 (stereo not given) do in these assays?
HIV RNase H inh: -2

How did CCCC(c1nnnn1C1CCCC1)N1CCN(c2ccccc2F)CC1 (stereo not given) do in these assays?
HIV RNase H inh: -9

How did COc1ccc(-c2nnc3sc(COc4ccccc4)nn23)cc1 do in these assays?
HIV RNase H inh: -2

What do the screens show for `O=c1c2cc(N3CCOCC3)ccc2[nH]c(=S)n1CCN1CCCC1`?
HIV RNase H inh: 5

How did COc1cccc(-c2nc(-c3ccccc3)no2)c1 do in these assays?
HIV RNase H inh: -17

Results for Cc1ncsc1C(=O)NCc1ccc(N2CCCC2=O)cc1 ?
HIV RNase H inh: -9

Results for Cc1cc(NC(=O)CSc2ccc(Cl)cc2)no1 ?
HIV RNase H inh: 14

What do the screens show for `O=C(c1ccc(CNS(=O)(=O)c2ccccc2)cc1)N1CCN(c2ccccn2)CC1`?
HIV RNase H inh: 63*

What do the screens show for `CCn1c2ccccc2c2nnc(SCC(=O)NC(CC(C)C)C(=O)OC)nc21` (stereo not given)?
HIV RNase H inh: 5

How did Cc1ccccc1NC(=O)CCC(=O)OCCCC(F)(F)C(F)(F)F do in these assays?
HIV RNase H inh: -9

What do the screens show for `COc1cc(OC)c(C2C(C(=O)O)c3ccccc3C(=O)N2C)cc1OC` (stereo not given)?
HIV RNase H inh: 1

What do the screens show for `c1ccc2c(c1)OCC(c1nnc3n1-c1ccccc1SC3)O2` (stereo not given)?
HIV RNase H inh: -27

How did O=C(c1cc(-c2cccs2)on1)N1CCN(c2ccc(F)cc2)CC1 do in these assays?
HIV RNase H inh: -8

What do the screens show for `O=C(O)c1ccccc1C(=O)Nc1ccccn1`?
HIV RNase H inh: -5

What do the screens show for `COC(=O)c1c(NC(=O)c2ccco2)sc(C)c1C`?
HIV RNase H inh: 9

Results for O=C(Nc1ccccc1)c1ccc(S(=O)(=O)N2CCCC2)cc1 ?
HIV RNase H inh: 2

What do the screens show for `CCCn1c(SCC(=O)NC)nnc1C(C)C`?
HIV RNase H inh: -9

How did Cc1cc(NC(=O)C2CCCN(S(=O)(=O)c3cnc[nH]3)C2)ccc1Br (stereo not given) do in these assays?
HIV RNase H inh: 16
